Bioassay records: PubChem BioAssay, several laboratories
BoNT-A LC inh2 = BoNT/A light chain protease inhibitors, primary screen, biochemical, flow cytometry, MLPCN library; multiplex microsphere protease substrate cleavage; AID 588499, 2011; inhibition, % at 10 µM; Botulinum neurotoxin type A light chain protease (Clostridium botulinum A str. ATCC 3502); 360,000 compounds, 0.17% hits; note: plate controls were buffer without enzyme for full effect and enzyme alone for no effect
BoNT F protease = BoNT/F light chain protease inhibitors, primary screen, biochemical, flow cytometry, MLPCN library. AID 588497, 2011. Multiplex microsphere protease cleavage assay. inhibition, % at 10 µM. Botulinum neurotoxin type F light chain protease (Clostridium botulinum). 360,000 compounds, 0.22% hits; in the data active = inhibition above about 35%, passing the limit was not always enough; inconclusive = no clear call, values can overlap the other calls; note: plate controls were buffer without enzyme for full effect and enzyme alone for no effect
SARS 3CLpro inh = SARS-CoV 3CLpro protease inhibitors, primary screen, biochemical, quenched FRET; AID 1706, 2009; recombinant SARS-CoV 3CLpro, quenched FRET peptide cleavage; 290,000 compounds, 0.14% hits; inhibition, % at 6 µM; Replicase polyprotein 1ab (Severe acute respiratory syndrome coronavirus), P0C6X7; in the data active = inhibition above about 12%
CCHF vOTU inh-1 = CCHFV vOTU protease inhibitors, primary screen, biochemical, Pep-AMC substrate, fluorescence; inhibition, % at 11.5 µM; 370,000 compounds, 0.55% hits; AID 651958, 2012; in the data active = inhibition above about 30%; note: 0% = vehicle wells with enzyme and 100% = no enzyme wells
Bead autofluor = compound fluorescence in toxin protease inhibitor counterscreen. compound autofluorescence counterscreen, microsphere flow cytometry; active compounds read high. fluorescence intensity (test concentration not listed). 360,000 compounds, 3.1% hits. AID 624483; in the data active = fluorescence intensity above about 16000; inconclusive = no clear call, values can overlap the other calls
Anthrax LF prot = Bacillus anthracis LF protease inhibitors, primary screen, biochemical, multiplex microsphere, MLPCN library | multiplex microsphere protease cleavage assay | inhibition, % at 10 µM | 360,000 compounds, 0.12% hits; note: plate controls were buffer without enzyme for full effect and enzyme alone for no effect
CCHF vOTU inh-2 = CCHFV vOTU protease inhibitors, confirmation, biochemical, Pep-AMC substrate, fluorescence; Recombinant CCHFV vOTU; shares compounds with CCHF vOTU inh-1; inhibition, % at 11.5 µM; 1,900 compounds, 17% hits; in the data active = inhibition above about 30%
The depositor's hits bear a star; ? = inconclusive; · = no result shown. In the library only some 3.9% were active in any assay of this set; here they are far more common. Cut-off read from the data, not from the text of the source, unless noted: active = inhibition above about 30%; inconclusive = no clear call, values can overlap the other calls; inactive = below that.

SMILES	BoNT-A LC inh2	BoNT F protease	SARS 3CLpro inh	CCHF vOTU inh-1	Bead autofluor	Anthrax LF prot	CCHF vOTU inh-2
CCOc1ccc(-c2nnn(CC(=O)NCCc3c[nH]c4ccccc34)n2)cc1	1	1	5	4	8532	-9	·
C=CC[C@H](CC(=O)N(CCO)Cc1ccccc1)C(=O)N[C@@H](COC(=O)[C@@H](CC=C)CC(=O)OC(C)(C)C)Cc1c[nH]c2ccccc12	-1	-6	·	33*	3668	-8	2
CCCCNc1ccc2nsnc2c1[N+](=O)[O-]	0	-6	-4	57*	2486	2	-6
C=CCN1C(=O)/C(=C/c2ccc(OC(C)=O)c(OCC)c2[N+](=O)[O-])SC1=S	25	3	-2	30*	2612	9	82*
O=C(c1ccccc1)N1CC[C@H]2[C@H](CCCN2Cc2cc(F)cc(F)c2)C1	·	·	·	1	·	·	·
O=C(O)Cn1nnnc1SCC(=O)Nc1ccccc1F	0	3	0	-12	4688	2	·
CC(=O)c1ccc(NC(=O)CSc2nnc(NC(=O)CN3CCOCC3)s2)cc1	0	-4	-1	10	5339	-3	·
Cc1[nH][nH]c(=O)c1C(c1c(C)[nH][nH]c1=O)c1cn(Cc2cccc3ccccc23)c2ccccc12	0	-23	5	48*	2411	-4	13
COC(=O)C1=C(C)N(Cc2ccccc2C(F)(F)F)C(=NCc2ccccc2C(F)(F)F)NC1c1cccc(F)c1 (centres undefined)	·	·	·	9	·	·	·
NC(=Nc1ccc(Cl)cc1)c1ccccc1	-1	-1	-3	-34	4174	-2	·
CCOC(=O)c1cc(CC)sc1NC(=O)c1cc([N+](=O)[O-])ccc1N1CCOCC1	1	4	1	-6	8418	-11	·
Cc1ccc(-c2nnn(CC(=O)N(Cc3ccco3)C(C(=O)NC(C)(C)C)c3ccc(C)o3)n2)o1 (centres undefined)	1	-2	0	10	4529	-5	·
Cc1nnc2n1N=CC=C(c1ccccc1)S2	1	7	0	-3	8594	5	·
COC(=O)[C@@]12CCCCC=C1N(CCc1ccc(Cl)cc1)C(=O)[C@H]2CC(=O)NCc1cccc2ccccc12	·	·	·	7	·	·	·
Cc1no[n+]([O-])c1COc1cccc(/C=N/Nc2nncn2N)c1	-1	6	0	109*	3628	3	-14
CCCCCN1CCCCC(NC(=O)C(C)(C)C)C1=O (centres undefined)	·	·	·	2	·	·	·
Cc1cc(NC(=O)CSc2nnc(-c3ccc(S(=O)(=O)N4CCCC4)cc3)n2C)no1	1	-1	-1	-4	7416	-1	·
COC(=O)[C@]12C[C@H](CC(=O)NCc3cccc4ccccc34)C(=O)N(Cc3ccco3)C1=C[C@H](C1CCCC1)O[C@@H]2C	·	·	·	18	·	·	·
CCc1ccc(OCC(=O)Nc2ccc(S(=O)(=O)Nc3cc(C)on3)cc2)c(Br)c1	1	-2	11	44*	5734	0	2
CCCN1CCS(=O)(=O)N(Cc2cn(Cc3ccc(Cl)cc3)nn2)C(C(=O)OC)C1 (centres undefined)	·	·	·	-1	·	·	·
CCOc1ccc(CCNC(=O)c2ccc(Cl)c(S(=O)(=O)N3CCOCC3)c2)cc1OCC	·	·	·	42*	·	·	1
O=c1c(O)c(-c2ccc(O)c(O)c2)oc2cc(O)cc(O)c12	1	-3	-1	32*	5853	-1	-6
Cc1ccc(S(=O)(=O)N2[C@@H](c3ccc(Cl)cc3)C(C(=O)O)=CC[C@H]2c2ccc(Cl)c(Cl)c2)cc1	-1	-3	·	33*	3480	-8	13
CCOC(=O)C1(C)C=C(Nc2ccc(O)cc2)C(=O)N1c1ccc(O)cc1 (centres undefined)	-1	-1	3	91*	2072	-1	-15
Cc1cc(C)c(S(=O)(=O)NCC(c2ccco2)N2CCc3ccccc3C2)c(C)c1 (centres undefined)	-2	-6	·	30*	6729	-3	3
SMILES	BoNT-A LC inh2	BoNT F protease	SARS 3CLpro inh	CCHF vOTU inh-1	Bead autofluor	Anthrax LF prot	CCHF vOTU inh-2
Cc1ccc(S(=O)(=O)N(Cc2cc3cc4c(cc3[nH]c2=O)OCCO4)CC2CCCO2)cc1 (centres undefined)	0	3	-3	38*	5215	-5	-27
COc1ccccc1CNC(=O)C[C@H]1CC[C@H]2[C@@H](COc3ccc(NC(=O)Nc4ccccc4)cc3C(=O)N2C)O1	·	·	·	3	·	·	·
CC(=O)N1CCN(c2cc(C)nc3nc(C)nn23)CC1	·	·	·	-2	·	·	·
CCCCNc1c2c(nc3c(-c4ccccc4)c(C)nn13)CCC2	2	2	0	30*	20079*	-7	-61
COC(=O)C1=C(C)N(C)C(=O)NC1c1cc(Cl)c(O)c(OC)c1 (centres undefined)	0	0	-2	-13	5831	-4	·
CC(C)CN1C(=O)[C@]2(CC(=O)N(C)C2c2ccccc2)c2cc(-n3cc(-c4ccccc4)nn3)ccc21 (some centres undefined)	·	·	·	14	·	·	·
CC(=O)N(C1=C(Cl)C(=O)c2ccccc2C1=O)C1CCCCC1	-2	-4	0	100*	3650	-6	98*
Cc1ccc2c(c1)c1c(n2CC(O)CNC(C)(C)C)CCCC1 (centres undefined)	1	-26	-2	57*	6416	-20	-14
O=c1ccc2cc3c([nH]c4ccc(Br)cc43)oc-2c1O	-1	-148	5	32*	3469	-22	9
Cc1cccc(-c2onc3ccc(C(=O)/C=C/N(C)C)cc23)c1	4	-7	6	33*	3583	10	-16
O=C(Nc1cccc(Cl)c1)c1ccccc1	0	-6	·	1	2916	7	·
O=C(Nc1nc2ncccn2c1-c1ccc(C(F)(F)F)cc1)C1CC1	·	·	·	-48	·	·	·
C[C@@H](NC(=O)c1nc[nH]c1C(=O)N[C@@H](CCCCNC(=O)OC(C)(C)C)C(=O)OC(C)(C)C)c1ccccc1	0	4	4	35*	4057	-4	5
CCN(CC)c1ccc(C=Nc2ccc(N(C)C)cc2)c(O)c1	7	-20	-1	74*	4280	0	-2
